{"source": "PubChem BioAssay (NCI)", "note": "Several values for one entry are separate records, joined by “and”; a condition that tells them apart may be missing. Equal values may be shown once. About 83,000 compounds went through this panel and 20% of them were active in at least one assay; those are over-represented in the sample as a whole.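 Testing used 96-well plates and a 48-hour single-concentration exposure. Example: -40 means 40% of the starting cells died.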 Activity calls are given as the source filed them. How the source made its calls: active means growth percent below 10; inactive means the rest."}
{"tested_on": "MCF7 breast", "assay": "NCI-60 one-dose screen, 48 h (100 = growth as untreated, 0 = no growth, -100 = all killed)", "conditions": "10 µM unless noted"}
{"smiles": "COc1c2c(c(OC)c3c1c(=O)c1ccccc1n3C)OCO2", "growth": "9.09% [100 µM] (active)"}
{"smiles": "COc1ccc(CC2c3cc(OC)c(OC)c(OC)c3CC[N+]2(C)C)cc1Oc1ccc(CC2c3cc4c(c(OC)c3CCN2C)OCO4)cc1", "note": "(centres undefined)", "growth": "69.2% [100 µM] (inactive) and 5.51% [100 µM] (active)"}
{"smiles": "CCOC(=O)/C(C#N)=C(/NNc1ccccc1)c1ccncc1C(=O)O", "growth": "28.2% [100 µM] (inactive) and 39.1% [100 µM] (inactive)"}
{"smiles": "N#C/C(=C\\c1ccccc1)C(=O)Nc1nnc(-c2ccccc2)o1", "growth": "33.4% [100 µM] (inactive) and 3.23% [100 µM] (active)"}
{"smiles": "O=C1NC(=S)NC1C(Cc1ccccc1)c1ccco1", "note": "(centres undefined)", "growth": "19% [100 µM] (inactive) and 3.76% [100 µM] (active)"}
{"smiles": "CCCCCCCCCCCCCC1=C(O)C(=O)C(CC2=C(O)C(=O)C(CCCCCCCCCCCCC)=C(O)C2=O)=C(O)C1=O", "growth": "2.9% [100 µM] (active) and -79.8% [100 µM] (active)"}
{"smiles": "CCOC(=O)C1(C#N)C(=O)c2cc[n+](CC[n+]3ccc4c(c3)C(=O)C(C#N)(C(=O)OCC)C4=O)cc2C1=O", "note": "(centres undefined)", "growth": "88.7% [100 µM] (inactive) and 89.4% [100 µM] (inactive)"}
{"smiles": "N#Cc1c(SCc2ccccc2)nc(-c2ccccc2)[nH]c1=S", "growth": "3.22% [100 µM] (active) and -27% [100 µM] (active)"}
{"smiles": "C=C1CC(O)C2C(=C)C(=O)OC2C2C(C)C(=O)CC12", "note": "(centres undefined)", "growth": "-76.9% [100 µM] (active) and -61.7% [100 µM] (active)"}
{"smiles": "CN(C)CCNc1ccc(NCC[N+](C)(C)Cc2ccc([N+](=O)[O-])cc2)c2c1C(=O)c1c(O)ccc(O)c1C2=O", "growth": "24.2% [100 µM] (inactive) and -30.3% [100 µM] (active)"}
{"smiles": "COc1ccc(C2=C(N)c3ccccc3C2=O)cc1", "growth": "79.1% [100 µM] (inactive) and 72.9% [100 µM] (inactive)"}
{"smiles": "C=C1C(=O)OC2C1CC(O)/C(C)=C\\CCC1(C)OC21", "note": "(centres undefined)", "growth": "21.9% [100 µM] (inactive) and -83.3% [100 µM] (active)"}
{"smiles": "O=[N+]([O-])c1cccc(-c2ncnc(-c3cccc([N+](=O)[O-])c3)n2)c1", "growth": "55.1% [100 µM] (inactive) and 68.9% [100 µM] (inactive)"}
{"smiles": "Cc1ccc(/C=N/Nc2ccc3ccccc3n2)s1", "growth": "-79.9% [100 µM] (active) and -100% [100 µM] (active)"}
{"smiles": "ClC(Cl)(Cl)C1CCOC1n1nnc2ccccc21", "note": "(centres undefined)", "growth": "68.3% [100 µM] (inactive) and 0.0175% [100 µM] (active)"}
{"smiles": "N#Cc1cnn2c1n[n+]([O-])c1ccc(Cl)cc12", "growth": "9.63% [100 µM] (active) and -99.2% [100 µM] (active)"}
{"smiles": "O=C1c2c(O)ccc(O)c2C(=O)c2c(NCCNC(=O)C(O)C(O)C(O)C(O)CO)ccc(NCCNC(=O)C(O)C(O)C(O)C(O)CO)c21", "note": "(centres undefined)", "growth": "-95.5% [100 µM] (active) and -100% [100 µM] (active)"}
{"smiles": "COc1ccc2c3c(c(=O)n(C)c2c1OC)C=CC(C)(C)O3", "growth": "4.77% [100 µM] (active) and 0.153% [100 µM] (active)"}
{"smiles": "O=C1C=C(Nc2ccc(S(=O)(=O)Nc3nccs3)cc2)c2ccccc2C1=O", "growth": "-89% [100 µM] (active) and -74.5% [100 µM] (active)"}
{"smiles": "Cc1sccc1C(=S)Nc1ccc(Cl)c(/C=N/OC(C)(C)C)c1", "growth": "-73.5% [100 µM] (active) and -46.7% [100 µM] (active)"}
{"smiles": "CC(=O)NC(CS/N=N/c1nc[nH]c1C(N)=O)C(=O)O", "note": "(centres undefined)", "growth": "28.2% [100 µM] (inactive) and 6.86% [100 µM] (active)"}
{"smiles": "CCOC(=O)CCCOc1cc(-c2ccccc2F)nc2cc3c(cc12)OCO3", "growth": "14.3% [100 µM] (inactive) and -100% [100 µM] (active)"}
{"smiles": "CC(=O)O[C@@H]1C[C@@]2(C)[C@@H]3CC=C4[C@@H](C[C@H](O)C(=O)C4(C)C)[C@]3(C)C(=O)C[C@]2(C)[C@H]1[C@@](C)(O)C(=O)/C=C/C(C)(C)OC(C)=O", "growth": "-52.5% [100 µM] (active) and -100% [100 µM] (active)"}
{"smiles": "CCOc1cc2c(cc1O)C(=O)C[C@@H]1[C@@H]2CC[C@]2(C)[C@@H](O)CC[C@@H]12", "growth": "4.23% [100 µM] (active) and -100% [100 µM] (active)"}
